Laboratory results: the supplement of paper PMC11417369
± gives the standard deviation of the averaged measurements. In all, about 25,000 sequences were measured (“ln(normalized median fluorescence intensity)”: median about 8.6, highest 2% from about 10 on). The sample holds the highest values, similar sequences and a random draw of the others, so the mix is not that of the screen.

System: PfAP2-EXP AP2 domain (GST-tagged)
Experiment: gcPBM binding intensity (ln(normalized median fluorescence intensity)); higher = stronger DNA binding
Outline: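 Binding of GST-tagged P. falciparum DNA-binding domains, expressed in E. coli and used at about 25 μg on average, was carried out for 1 h in 1× PBS containing 1% milk, 0.2 mg/ml BSA, 0.5% salmon testes DNA and 0.03% Triton X-100. The target was an Agilent 4 × 180k array of primer-extended double-stranded 36-bp intergenic genomic probes plus negative controls, read with Alexa488 anti-GST antibody at 488 nm. Binding intensity is the highest Masliner-normalised natural-log median intensity across replicate spots of either probe orientation.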

Row | Sequence | gcPBM binding intensity (ln)
1 | ATAAATATATTTAAATGTACATAATATATATATATA [XGTACX_site5137] | 9.96 ± 0.18
2 | AAATAAAAACATAACAGTACAGTTAACATTTTTATA [XGTACX_site3479] | 8.29 ± 0.35
3 | AAAAAAAAAAAAAATATATATATATATATATATATA [CACACA_negctrl_site540] | 10.2 ± 0.2
4 | AACAAGAAAAAAAAAAAAAAAAAAAAAAAATATTTT [XGTACX_negctrl_site428] | 8.13 ± 0.3
5 | TATAATAATATTATAGTGCATATTATTTATATATAA [GTGCAC_site9820] | 8.22 ± 0.2
6 | TGTAATCTGGAGAAAAGTACACAGTATCTGGTAGCT [XGTACX_site2039] | 8.53 ± 0.34
7 | ATAATATAAATACAAACACACAATTGCGTCCACATT [CACACA_site5039] | 8.82 ± 0.38
8 | AATACTATTATTATTGCACACTTATTATCCCTCGGA [CACACA_site4262] | 8.65 ± 0.28
9 | AATCGATAACAATGTAGTACCAGAAAAATAAATATT [XGTACX_site8501] | 8.99 ± 0.3
10 | TAAATAAAAAAACACACACACATATATATATATATA [CACACA_site2269] | 10.2 ± 0.25
11 | TTTAATATATATATGTGTACATATAAATTATATATA [XGTACX_site8511] | 8.2 ± 0.23
12 | GTACCTATTTCATACACACACACACGCAAACAAACA [CACACA_site6590] | 9.01 ± 0.34
13 | TTAGATATAATATATACACACCAACGAACGAAGAAA [CACACA_site4763] | 9.12 ± 0.54
14 | CAATTCAATATATATACACACACACTATTAATAATT [CACACA_site9256] | 8.52 ± 0.41
15 | AAAAATTATGGACACACACACATATATATATATATT [CACACA_site4717] | 8.53 ± 0.31
16 | AATAAAAATAATATAGTGCATAATATAAGGAAAAAA | 9.07 ± 0.071
17 | TTTGCCATATGACACACACACATGTAAACCCCCTTT [CACACA_site6873] | 9.41 ± 0.45
18 | TAAATAAATAAAAAAACACACATATATATATATATA [CACACA_site4029] | 10.2 ± 0.32
19 | TATAAAAGGAAACACACACACATATATATATATATA [CACACA_site939] | 10.2 ± 0.4

Row | Sequence | gcPBM binding intensity (ln)
20 | AATTATCAAAGTCTATACATACATACATACATACAT [GTGCAC_negctrl_site243] | 8.95 ± 0.23
21 | TATATGTAAATGGACACACACATATATATATATATA [CACACA_site3659] | 10.1 ± 0.36
22 | AAAAAATAAATAAACATAAATAAATAAATAAATATA [XGTACX_negctrl_site340] | 8.49 ± 0.33
23 | TATATATACATACATACACACATATATATATATATT [CACACA_site4110] | 8.71 ± 0.4
24 | CTTAAAAAAAAAAAATGTACACATAAAAAAAATACA [XGTACX_site6700] | 8.52 ± 0.35
25 | TATGAATGGTTAAGTACACACATATTAATATATGTA [CACACA_site3490] | 8.49 ± 0.45
26 | AATAAATAAAGAAGTACACACATATATATATATATA [CACACA_site4314] | 10.1 ± 0.41
27 | TATATATTAAAACACACACACATATATATATATATA [CACACA_site3787] | 10 ± 0.38
28 | AAATAAATAAATATACGTACATATATATAATATATA [XGTACX_site5124] | 8.52 ± 0.15
29 | TTTTATTAATATTGCATGCACACTATATAATAATTG [CACACA_site1049] | 10.02 ± 0.064
30 | TAGCCATTTTTATATTGTACTTATATAATCACATTT [XGTACX_site4407] | 8.72 ± 0.4
31 | GATATGTGTATAATATGTACATATATATATATATAT [XGTACX_site6531] | 10.2 ± 0.5
32 | TAATATAATATATAGGTGCAATATTAACAAAAATTT | 8.63 ± 0.085
33 | GTATATATTTTTATTTAATAATTTGTTTATTTATTC [CACACA_negctrl_site647] | 8.56 ± 0.22
34 | AAAAAAAATACATACACACACACACCCACATATATA [CACACA_site3561] | 8.75 ± 0.65
35 | AATGTACAAATACGTACACACATATATATATATATA [CACACA_site1542] | 10.1 ± 0.42
36 | ATATAAAAAAAAAATTGTACAAAAATATATACATAT [XGTACX_site469] | 8.53 ± 0.42
37 | GGATACGCTTTTGTACCACTCCCCCTTTTGGGAATA [CACACA_negctrl_site1363] | 8.88 ± 0.33
38 | AGAATCACCAAATATGTACACACCTTAACATGTTTA [CACACA_site2068] | 9.01 ± 0.46

Row | Sequence | gcPBM binding intensity (ln)
39 | ATGCTCAGGAAAACATGTACAAAATTATTTGTTATA [XGTACX_site4306] | 8.31 ± 0.34
40 | ATATAAAAAAAAAAAAAAAAATATATATATATATAT [GTGCAC_negctrl_site251] | 10.2 ± 0.13
41 | ATATATTTAATATTCACACATAATTATTTTTACTCT [CACACA_site5438] | 8.59 ± 0.38
42 | ATATAGAATGTTTACACACGCAATAAATATATATAT [CACACA_site217] | 9.27 ± 0.13
43 | TTTTTTTTTTTTTTTTTTTTACGATATATTTTAAAA [XGTACX_negctrl_site401] | 8.03 ± 0.67
44 | TTTAAAAAGTTATGAAGTACATATATATATATATAT [XGTACX_site2188] | 10.2 ± 0.29
45 | TTTTATTCCTATTTATTTATATTTTTGTCTTATATC [CACACA_negctrl_site125] | 8.8 ± 0.43
46 | TACATATATTATTGCACACATATAAAATACCCCCAA [CACACA_site3895] | 9.55 ± 0.52
47 | AATAAATAAATAAGTACACACATATAAATATAAATA [CACACA_site6271] | 8.69 ± 0.27
48 | ATATATATATATAAAGGTACACATTTATTAAATATA [XGTACX_site7102] | 10.1 ± 0.12
49 | AAATATATAATACATATGTAATATGCATATATATAT [GTGCAC_negctrl_site450] | 9.72 ± 0.16
50 | CCCGTAAATTATGAGTGTACGTTATTTTTTAAAATG [XGTACX_site3946] | 8.81 ± 0.49
51 | GTATGTATGTATATATGTACACATTATTATTTAATG [XGTACX_site5802] | 8.78 ± 0.11
52 | ATATATATATATGTATGTACGTATGTATGTATGAAT [XGTACX_site4857] | 9.91 ± 0.29
53 | ATAAAAAAAGATGAACGTACATATATTTTAAAAATC [XGTACX_site5950] | 8.7 ± 0.45
54 | AGAAATAAGAAATATACACACATATATATATATATA [CACACA_site2808] | 10.2 ± 0.18
55 | GACATAGTATTAAGTTGTACATATATAAAAATAAAT [XGTACX_site1583] | 8.65 ± 0.32
56 | TATAGGTATATATTATGTACTTATAATTATATAGAT [XGTACX_site1912] | 8.52 ± 0.35
57 | TTCATATTTCATATATGTACTTATGTTCAATATAGT [XGTACX_site3811] | 8.31 ± 0.3
